Source: PubChem BioAssay
MITF TRPM1 inh – inhibitors of MITF-dependent TRPM1 promoter reporter, primary screen, cell-based, SK-MEL-5, single point, luciferase; SK-MEL-5 TRPM1 promoter luciferase, 24 h; inhibition, % at 12.5 µM; hit rate 0.83% among 330,000;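 active = mean inhibition across replicates of 60% or more, whatever share of single replicates reaches that level; inconclusive = some that reach 60%, reason not given; inactive = mean inhibition across replicates below 60%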
TROY signal inh – inhibitors of TROY-driven NF-kB signaling, primary screen, Q293 LMP1-TROYcd cells, NF-kB luciferase, uHTS; Q293 LMP1-TROYcd NF-kB luciferase reporter, 4 h; inhibition, % at 10 µM; hit rate 0.98% among 360,000; AID 1347056, 2019;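 active = compounds whose plate-normalised and pattern-corrected inhibition of the luciferase reporter signal at the single screening dose is 50% or more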
EBV LMP1 NFkB – EBV LMP1-driven NF-kappaB luciferase reporter inhibitors, primary screen, cell-based, luminescence, single point; AID 504558, 2011; LMP1-induced NF-kappaB luciferase reporter cells; inhibition, % at 12.5 µM; hit rate 0.69% among 350,000; in the data active = inhibition above about 41%; inconclusive = no clear call, values can overlap the other calls;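 also: 0% = neutral control wells and 100% = reference inhibitor control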
LGR2 antag – inhibitors of bursicon-induced LGR2 CRE-luciferase signal, primary screen, cell-based, HEK293, CRE-luciferase reporter, bursicon stimulation | AID 720647, 2013 | bursicon-stimulated, 4 h | inhibition, % at 9.99 µM | hit rate 0.35% among 380,000;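 active = drop in luminescence signal, shown as inhibition above about 50% in the replicate tests, limit read from the data, passing the limit was not always enough; inconclusive = probably only some replicates passing the limit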;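 also: agonist challenge used bursicon conditioned medium at about half maximal strength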
MITF TRPM1 HTS – activators of MITF-driven TRPM1 promoter reporter, primary screen, cell-based, SK-MEL-5, luciferase, single point; AID 588334, 2011; SK-MEL-5 TRPM1-promoter luciferase, 24 h; % of positive control, neutral wells = 0; activation, % at 12.5 µM; hit rate 0.75% among 300,000;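 active = mean activation of at least 80% with every replicate also reaching 80%; inconclusive = mean reaches 80% but some replicate falls short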;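 also: 0% = neutral control wells and 100% = parthenolide positive control wells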
TWEAK Fn14 block – inhibitors of TWEAK-Fn14 signaling, primary screen, luciferase reporter cells, uHTS | TWEAK-stimulated Fn14 reporter cells, luciferase luminescence, 8 h | inhibition, % at 10 µM | AID 1159606, 2016 | hit rate 2% among 360,000; in the data active = inhibition above about 50%
* hit, by the source's call; ? = inconclusive; . = not tested or not shown. The list is not random: actives were taken first. Their share in the collection is about 3%.

SMILES	MITF TRPM1 inh	TROY signal inh	EBV LMP1 NFkB	LGR2 antag	MITF TRPM1 HTS	TWEAK Fn14 block
COc1ccc(-c2nn(-c3ccccc3)cc2/C=C2/SC(=S)N(CCC(=O)O)C2=O)cc1	2.7	10.2	-7.6	-21.2	1.4	-15.9
CCCn1c(C)cs/c1=N\C(=S)Nc1ccccc1	6.3	-34.5	-2.0	-4.1	-0.2	-2.8
COc1ccc(NC(=O)/C(Cl)=C(/Cl)S(=O)(=O)Cc2ccccc2)cn1	94.4*	76.7*	90.0*	.	-94.0	101.3*
COc1ccc(-c2noc(Cc3cccs3)n2)cc1	-112.8	.	-32.0	.	118.6*	-20.6
O=C(Nc1nc2ccccc2[nH]1)c1ccccc1F	87.0*	83.8*	77.3*	.	-86.2	102.5*
C[C@@H]1CN([C@H](C)CO)C(=O)Cc2cc(NS(=O)(=O)c3cn(C)cn3)ccc2O[C@@H]1CN(C)C(=O)Nc1ccc2c(c1)OCO2	.	.	.	4.9	.	.
O=S(=O)(c1cccc2c(S(=O)(=O)N3CCCC3)cccc12)N1CCCC1	-1.1	7.3	-3.6	.	1.6	-18.9
CCS(=O)(=O)N1Cc2ccccc2CC1C(=O)Nc1nc2ccccc2s1 (centres undefined)	-2.1	70.2*	-6.9	57.6*	3.9	80.9*
CCc1nnc(NC(=O)c2nc(S(=O)(=O)Cc3cccc(C)c3)ncc2Cl)s1	75.7*	46.2	65.8*	-19.2	-76.3	97.0*
CC(=O)Nc1ccc(NC(=O)/C(Cl)=C/c2ccccc2)cc1	-112.8	-48.4	-15.6	.	111.5*	-15.5
O=C(CCN1C(=O)S/C(=C\C=C\c2ccccc2)C1=O)Nc1ccc(O)cc1	-31.1	-6.1	-42.4	-84.9	35.3	58.1*
C[C@H]1CN([C@@H](C)CO)C(=O)c2cccc(NC(=O)c3ccncc3)c2O[C@@H]1CN(C)C(=O)Nc1ccc(C(F)(F)F)cc1	.	.	.	3.8	.	.
c1ccc2sc(NCC3CCCO3)nc2c1 (centres undefined)	-51.6	-31.7	-19.8	-34.8	54.6	-10.1
CCc1cccc2c(C(=O)CN3C(=O)NC4(CCCCCC4)C3=O)c[nH]c12	-97.1	-44.1	-135.7	-16.2	101.9*	-114.0
CCOc1ccc(S(=O)(=O)N2CCCCC2)cc1NC(=O)Cc1ccccc1	53.0	51.2*	19.4	9.9	-52.5	29.7
CN1CCN(c2ccc(NC(=S)NC(=O)c3cccc4ccccc34)cc2)CC1	63.5*	-19.7	-11.3	9.4	-63.0	-45.4
COC(=O)c1ccc2nc(NC(=O)C3CCCCC3)sc2c1	-34.4	-55.1	-42.0	-61.3	37.7	-32.8
CCN1CCN(CCCNC(=O)c2ccc3c(c2)NC(=O)/C(=C\c2cccc(C)c2)S3)CC1	101.5*	-36.5	-2.2	17.0	-100.3	-51.0
CCCN1C[C@@H](C)[C@@H](OC)CN(C)C(=O)c2cc(NC(=O)CC)ccc2OC[C@H]1C	.	.	.	2.1	.	.
CNC[C@@H]1Oc2ccc(NC(=O)Nc3ccc4c(c3)OCO4)cc2C(=O)N([C@@H](C)CO)C[C@H]1C	.	.	.	-4.7	.	.
CCCCCSc1nc2c(c(=O)[nH]c(=O)n2C)n1C	.	-12.6	-1.2	3.6	.	4.1
COc1cnn(-c2ccc(C)cc2)c(=O)c1SCc1ccccc1	-61.4	-36.9	47.3*	-37.4	64.5	-2.7
C[C@H](CO)N1C[C@H](C)[C@@H](CN(C)C(=O)C2CC2)Oc2cc(C#C[C@@H](C)O)ccc2S1(=O)=O	.	.	.	-0.2	.	.
C/C=C/c1ccc2c(c1)O[C@@H](CN(C)C(=O)CN(C)C)[C@H](C)CN([C@@H](C)CO)S2(=O)=O	.	.	.	2.1	.	.
O=C(Nc1ccc(F)cc1)N[C@@H]1CC[C@@H](CC(=O)N2CCOCC2)O[C@@H]1CO	.	.	.	4.9	.	.
SMILES	MITF TRPM1 inh	TROY signal inh	EBV LMP1 NFkB	LGR2 antag	MITF TRPM1 HTS	TWEAK Fn14 block
Cc1cccc(NC(=O)/C=C/c2cccs2)n1	-96.5	-79.2	-7.6	.	104.4*	23.3
CN1C(=O)C2(NC(=O)c3ccccc3N2C)c2ccccc21 (centres undefined)	4.3	-5.8	1.9	11.7	-1.6	13.0
Cc1ccc(NC(=O)C2CC(=O)N(Cc3ccccc3)C2)cc1S(=O)(=O)N1CCCCCC1 (centres undefined)	5.7	60.6*	17.6	5.4	-7.0	87.8*
O=C(NN=C1CCN(Cc2ccccc2)CC1)c1ccccc1	0.4	-17.2	-2.5	0.3	2.2	-11.8
COC(=O)C1=C(C)NC(C)=C(C(=O)OCC(C)C)C1c1ccccc1[N+](=O)[O-] (centres undefined)	19.4	33.1	90.8*	1.9	-14.9	46.9
Cc1ccc[n+](CC(=O)Nc2cc(C(F)(F)F)ccc2Cl)c1	-4.1	14.2	-1.0	4.2	3.8	3.4
CCS(=O)(=O)N[C@H]1C=C[C@@H](CC(=O)NCc2ccc(Cl)cc2)O[C@@H]1CO	.	.	.	5.7	.	.
CCN(C(=O)CCN1C(=O)/C(=C/c2ccccc2)SC1=S)C1CCS(=O)(=O)C1 (centres undefined)	13.9	22.1	25.9	58.6*	-13.3	34.6
O=C(O)C[C@@H]1CC[C@H]2[C@@H](COC[C@H](O)CN2S(=O)(=O)c2ccc(F)cc2)O1	.	.	.	-11.2	.	.
O=C(CCl)Nc1ccc(S(=O)(=O)NC2=NCCCCC2)cc1	21.4	1.4	-31.5	-21.1	-21.5	-0.1
O=C(C[C@@H]1CC[C@H](NC(=O)C2CCC2)[C@H](CO)O1)NC1CCCCC1	.	.	.	-9.3	.	.
Cc1ccc2oc(-c3cccc(NC(=S)NC(=O)c4cccs4)c3)nc2c1	-9.9	-18.7	-35.4	-91.0	12.1	-9.9
c1ccc2c(-c3ccncc3)c[nH]c2c1	-12.9	30.6	76.6*	13.1	10.5	20.6
COc1cc(CN2CC3(CN(C(=O)c4ccc5c(c4)OCO5)C3)c3c(n(C)c4cc(OC)ccc34)[C@H]2CO)cc(OC)c1	.	.	.	14.5	.	.
COC(=O)c1ccc2nc(Nc3nc4ccc(F)cc4s3)sc2c1	83.6*	79.3*	36.8	.	-83.5	92.1*
